High-throughput results (PubChem BioAssay)
Pf Dd2 inh = blocks in vitro growth of P. falciparum Dd2 | AID 1347417 | hit rate 4.3% among 120,000 | Potency, µM (highest dose often 28.9 µM), without a hit: at the top dose activity, negative = inhibition, actives largely listed as inhibitors | P. falciparum Dd2 growth, SYBR Green, 72 h; active = well fitted inhibition curve with a large enough effect;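 note: plate controls were DMSO vehicle for no effect and reference drug for full effect; nearly all actives have a fitted effect of over 65% in size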
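Readout: SYBR Green fluorescence, 485 nm excitation, 535 nm emission, after ~16 h lysis at 37C. Before that, Dd2-infected red cells (2.5% hematocrit) grew 72 h with compound, 29 uM top final concentration.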
The depositor's hits bear a star; i = inactive; ! = a repeat was not active; [ ] = remark or other dose. The entries come from a sample that favours hits as a whole. Potency is the fitted concentration of half-maximal effect.

SMILES	Pf Dd2 inh
COc1cccc(CN2CCCn3nc(C)c(-c4cnccc4C)c32)c1	-9.0%[44.1 µM]
Cc1ccc(C(=O)NCC(=O)N2CCCCCNC(=O)CC2c2ccccc2)cn1 (stereo not given)	42.3%
COCCC(=O)N1CCC2(CC1)C(=O)N(C)c1ccccc12	50.1%
Cc1cccc(N2C(=O)C(CC(=O)Nc3cccc(F)c3)N(CCc3ccncc3)C2=O)c1 (stereo not given)	-17.6%
CCn1cc(S(=O)(=O)c2cc(C)cc(C)c2)c(=O)c2cc(F)c(N3CCOCC3)cc21	20.3%
CCNC(=O)[C@@H]1CCCN1[C@@H](C(=O)NC)C1CC1	14.7%[44.1 µM]
CCc1nc2c(c(-c3ccc(Cl)cc3)n1)CN([S+](=O)([O-])c1ccc(C)cc1)CC2	i
COc1ccc(-n2nc(C(=O)NCCc3ccc(OC)c(OC)c3)c3c4ccccc4n(C)c3c2=O)cc1	3.16µM*
CC1CCC2(CC1)NC(=O)N(CC(=O)Nc1ccc3c(c1)OCO3)C2=O (stereo not given)	i
O=C(Nc1ccccc1F)N1CC(c2nnc(-c3ccncc3)o2)C2(CCOCC2)C1 (stereo not given)	-5.0%
CCCc1cnc2c(c1SCC(=O)Nc1ccccc1OCC)c(=O)n(C)c(=O)n2C	1.6%
Cc1ccncc1C(=O)N1CC(N(C)Cc2cccnc2)C1	-9.7%
COC(=O)c1c(NC(=O)/C=C/c2ccc(OC)cc2)sc2c1CCC2	1.2%
CCN1c2cc(C(=O)N3CCCCC3)ccc2C(=O)N2CCCCCC21 (stereo not given)	i
Cc1nn(-c2ccccc2)c(Oc2ccccc2F)c1CCC(=O)NCc1ccco1	7.94µM*
COc1ccc(OC2CN(Cc3ccc(F)cc3)C2)cc1	13.3%[44.1 µM]
COCC(=O)N[C@H]1C[C@H]2C(=O)Nc3ccc(/C=C/c4ccccc4)cc3C(=O)N2C1	-11.5%[44.1 µM]
O=C1CSC2(C(=O)N(Cc3cccc(C(F)(F)F)c3)c3ccccc32)N1c1ccc(F)c(F)c1 (stereo not given)	11.2µM*
CCc1nc2c(c(-c3ccc(Cl)cc3)n1)CN(Cc1cccc3ccccc13)CC2	-1.4%
Cc1ccc(NC(=O)c2c(NC(=O)C(F)(F)F)sc3c2CCCCC3)cc1	3.98µM*
Cc1ccc(-n2nc(C)c(C(=O)NCCCN3CCN(c4ccc(F)cc4)CC3)c2-n2cccc2)cc1	i
COc1ccc2c(ccn2CCNC(=O)C2CC(=O)N(c3n[nH]c4ccccc34)C2)c1 (stereo not given)	i
CCOc1ccccc1CN1CCC2(CCN(C(=O)c3ccc(C)cc3)CC2)Oc2ccccc21	-2.9%
COc1ccc(C(=O)Nc2ccc3c(N4CCOCC4)ncnc3c2)c(C)c1	i
CNC(=O)C(C)(C)N1CCC[C@H]1C(=O)N1CCC[C@@H]1COC	23.3%[44.1 µM]
SMILES	Pf Dd2 inh
CCOC(=O)N1CCc2c(sc3c2c(=O)n(CCc2ccccc2)c(=O)n3CC(=O)Nc2ccccc2C)C1	0.0%
O=C(Nc1ccc(Cl)cc1)c1ccc(Cn2ccn3nc4c(c3c2=O)CCCC4)cc1	8.91µM*
Cn1cc(CN2C[C@@H]3OCC(=O)N[C@@H]3C2)c2ccccc21	i
CCn1nccc1C(=O)N1C[C@@H](COCC2CC2)[C@H](c2ccncc2)C1	2.5%
CCOc1cc(=O)n2c(c1C(=O)Nc1cccc(C(C)C)c1)CCCC2	50.3%
Cc1cc(C)c(C)c(S(=O)(=O)NC2CCN(c3ccc(=O)n(CC4CC4)n3)CC2)c1C	-27.4%
CCn1ncc(CN2CC[C@@H]3CN(S(C)(=O)=O)[C@@H]3C2)c1C	19.5%
COc1cccc(Nc2sc(C(=O)c3ccc(F)cc3)c(N)c2C(=O)NCc2ccc(Cl)cc2)c1	-5.7%
Cc1ccc(Cn2cc(S(=O)(=O)c3cccc(C)c3)c(=O)c3cc(F)c(N4CCOCC4)cc32)cc1	10µM*
O=C(O)CCC(=O)N1C[C@@H]2C[C@H]1C(=O)N(Cc1ccc(OC(F)(F)F)cc1)c1ccccc1O2	-17.0%
COC(=O)c1cncc(N2CCCC3(CCC(=O)N(Cc4ccccc4)C3)C2)n1 (stereo not given)	5.6%
O=C1CCN(C(=O)c2ccccc2)CCCC(C(=O)NCc2cccc(C(F)(F)F)c2)CCN1 (stereo not given)	-15.3%
COCCOc1ccc(-c2nc(C)ccc2OC)cc1	11.1%
COCC(=O)N[C@@H]1C=C[C@@H](c2c(C)nn(-c3ccc(C(C)(C)C)cc3)c2C)C1	-14.4%[44.1 µM]
COc1ccccc1-c1nnc([C@H]2CCN(Cc3ccc(F)cc3)C2)o1	i
COc1ccc(NC(=O)c2ccc3c(c2)sc2nc(-c4ccc(OC)cc4)cn23)cc1	i
CCCCN(CC)CCCNC(=O)c1cc2c(-c3ccc(OC)c(OC)c3)nn(C)c2s1	7.94µM*
Cc1cn(CC(=O)N2C[C@@H](C)[C@](O)(C(C)C)C2)c(=O)[nH]c1=O	-11.5%
CCOC(=O)/C(C#N)=C/c1ccc(-c2ccccc2)o1	5.1%
CCn1ncc(N2CCC(NC(=O)c3ccc4c(c3)OCO4)CC2)cc1=O	30.9%
O=C(NCC1Cn2cccc2CN1Cc1ccccc1)c1n[nH]c2ccccc12 (stereo not given)	12.6µM*
CCOC(=O)C1CCN(C(=O)c2cc3sc(C)cc3n2C)CC1	-4.0%
NCC(=O)N1Cc2ccccc2CC2(CCCN(CC3CCCC3)C2)C1 (stereo not given)	7.94µM*
CNS(=O)(=O)CCNc1nc(-c2ccccn2)nc2c1c(C)nn2C	-6.2%
O=C(Nc1ccc([C@H]2OCC(=O)N(C3CCOCC3)[C@@H]2CO)cc1)C1CCOCC1	21.5%[44.1 µM]
SMILES	Pf Dd2 inh
Oc1ccc(-c2nc(C3CC3)nc3c2CN(Cc2ccccc2C(F)(F)F)CC3)cc1	2.51µM*!
O=C(c1nc(-c2cccc(C(F)(F)F)c2)c2ccccn12)N1CCOCC1	-11.9%
COCC(=O)N1CC[C@H](c2nnc(C(C)(C)C)o2)C1	13.3%[44.1 µM]
CCOC(=O)c1nc(Nc2ccccc2OC)c2ccccc2n1	39.0%
Cc1ccc(-n2cc3c(c2-c2ccccc2Br)c(=O)n(C)c(=O)n3C)cc1N	12.6µM*
COc1ccc([C@@H](NC(=O)Cc2csc(C(C)=O)c2)C2CC(O)C2)cn1 (stereo not given in full)	-4.5%
CN1CC(=O)N(C2CCCC2)Cc2c1ncnc2N1CCOCC1	5.3%[44.1 µM]
O=C(Nc1ccc(-c2nnc3n2CCCC3)cc1)c1cc(-c2ccccc2)n[nH]1	14.1µM*
COCc1cc(C[C@@H]2C[C@H](NC(=O)c3ccco3)C2(C)C)no1	10µM*
COc1ccccc1CN1CC(c2noc(-c3ccc(C)cc3C)n2)CC1=O (stereo not given)	i
Cc1cc(C)c(CNC(=O)c2nc(-c3ccnn3C)cc3c2ccn3C(C)C)c(=O)[nH]1	7.08µM*
CCn1cc(S(=O)(=O)N2C[C@@H](Oc3ccccc3)C[C@H]2C(=O)N2CCCC2)cn1	-14.8%
CCc1[nH]c2c(CNC(=O)C(C)O)cc(C)cc2c1C (stereo not given)	-6.1%
CCOc1ccc(NC(=O)C2CCN(c3nnc(C)c4c(C)n(-c5ccccc5)nc34)CC2)cc1	3.6%
CCOC(=O)c1cc(-c2ccccc2)n(CCC(=O)NCc2ccccc2Cl)c1C	i
Cc1oc2ccc(O)c(CN(C)Cc3ccccc3)c2c1C(=O)Nc1cccc(Cl)c1C	3.16µM*
